Sampled rows, rich in hits. Any-hit rate of the full collection: about 2.2%.
Abeta rescue – qHTS for compounds that reverse cellular toxicity of Amyloid beta (A-beta) peptide in yeast: Primary Screen; AID 1347071, 2019; 410,000 tested, 0.063% active; yeast expressing A-beta42, growth rescue, OD600, 48 h; response scale: 0% DMSO, 100% iron-clioquinol control; Potency, µM (series often up to 46.1 µM), usual class: activators; also: nearly all actives have a fitted effect of over 55% in size
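Growth rescue measured by 600 nm absorbance after 48 h yeast culture at 30 C with compound. Values normalized between DMSO and an equimolar ferric chloride plus clioquinol control.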
Mito fusion act – qHTS Assay for Small Molecule Inhibitors of Mitochondrial Division or Activators of Mitochondrial Fusion | 320,000 tested, 0.23% active | S. cerevisiae fusion-defective mutant growth rescue, CellTiterGlo 48 h | Potency, µM (highest dose often 46.1 µM), for inactives: at the top dose growth rescue (activation), hits mostly activators; also: % of control where 0% means no effect; nearly all actives have a fitted effect of over 45% in size
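Compounds are tested for their ability to restore growth of mitochondrial fusion-defective yeast strains at non-permissive 37C in YPEG medium over 48 hours. Viability is quantified by luciferase luminescence.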
TDP-43 yeast inh – qHTS of TDP-43 Inhibitors. Potency, µM (series often up to 46.1 µM), without a hit: top-dose growth rescue (activation), most hits filed as activators. 410,000 tested, 1.8% active. AID 652104, 2013. TDP-43 expressing yeast growth rescue, BacTiter-Glo, 24 h; also: % of control where 0% means no effect; nearly all actives have a fitted effect of over 50% in size
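Cell-based yeast growth screen: TDP-43 expression induced in galactose, inoculum OD600=0.02 after raffinose pregrowth to mid-log. Read-out BacTiter-Glo luminescence at 24 hr, 30 deg C; inhibition of toxicity seen as signal increase.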
aSyn yeast inh – qHTS of alpha-syn Inhibitors | Potency, µM (doses to about 46.1 µM), for inactives: at the highest dose growth rescue (activation), actives largely listed as activators | AID 652106, 2013 | 370,000 tested, 0.14% active | Yeast expressing alpha-synuclein, growth rescue, BacTiter-Glo, 24 h; also: % of control where 0% means no effect; nearly all actives have a fitted effect of over 65% in size
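Rescue of yeast growth: cells expressing toxic alpha-synuclein, induced in galactose at OD600 0.02, incubated with compound 24 h at 30 C. ATP luminescence quantified growth; inhibitors of toxicity appear as activators.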
ERG Ets-DNA blk – qHTS for Small Molecule Inhibitors of the ERG Ets/DNA interaction | Transcriptional regulator ERG (Homo sapiens), P11308 | fluorescence polarization, His-ERG Ets domain / labelled DNA | Potency, µM (doses to about 76.9 µM), for inactives: at the top dose FP activity, negative = inhibition, hits mostly inhibitors | 370,000 tested, 0.028% active | AID 624246, 2012; active = well fitted inhibition curve with a large enough effect in the polarisation, with a control signal flat; inconclusive = small, poorly fitted or top-dose-only effect, or effect the other way, or a change in a side signal; inactive = no such curve, though single readings can be large or run the other way; the % refers to the polarisation;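 also: polarization taken with two DNA probes labelled with fluorescein and Texas red; % of control where 0% means no effect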
Target sequence (P11308 whole entry, looked up, the tested form may be a part): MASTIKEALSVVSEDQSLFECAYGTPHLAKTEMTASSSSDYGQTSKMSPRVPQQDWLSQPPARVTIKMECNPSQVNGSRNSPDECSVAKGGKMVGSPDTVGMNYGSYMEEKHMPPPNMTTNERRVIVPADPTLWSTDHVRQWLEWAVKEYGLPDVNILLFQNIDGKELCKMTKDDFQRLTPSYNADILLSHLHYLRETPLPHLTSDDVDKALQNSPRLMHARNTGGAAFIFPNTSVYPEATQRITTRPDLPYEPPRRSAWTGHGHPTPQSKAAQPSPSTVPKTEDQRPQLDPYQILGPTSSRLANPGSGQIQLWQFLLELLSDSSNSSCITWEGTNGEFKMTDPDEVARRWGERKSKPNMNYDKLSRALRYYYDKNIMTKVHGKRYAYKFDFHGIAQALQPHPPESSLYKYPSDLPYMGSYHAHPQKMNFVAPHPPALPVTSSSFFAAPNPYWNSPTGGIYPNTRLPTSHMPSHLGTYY
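His-tagged ERG Ets domain (1 uM in the protein solution; 300mM KCl, 50mM Tris-HCl, 1mM EDTA, 1mM DTT, pH 7.5) received compound, then a probe mix of 5 nM fluorescein-DNA and 100nM Texas-615-DNA. Fluorescence polarization was read for both dyes.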
FUS yeast rescue – qHTS for Suppressors of FUS Proteinopathy: Primary screen using FUS-linked yeast assay; Potency, µM (top dose mostly 76.6 µM), hits mostly activators; S. cerevisiae FUS-expressing, growth rescue, OD600, 24 h; 390,000 tested, 0.24% active; AID 1347120, 2019;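 also: plate controls were DMSO vehicle for no effect and reference control for full effect; nearly all actives have a fitted effect of over 55% in size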
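Absorbance at 600 nm, taken 24hr after compound addition, measured rescue of FUS-yeast growth at 30C. Induction used 2% galactose with seeding at OD 0.005. Controls: CP55940 from 92uM final, DMSO only.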
The depositor's hits bear a star; i = inactive; u = inconclusive; x = no result shown; [ ] = dose if it differs, or a comment. Unless noted, calls follow the shape of the dose curve; as a rule, active = well fitted curve in the direction sought with a large enough effect; inconclusive = small, poorly fitted or top-dose-only effect, or another doubt; inactive = no such curve, though single readings can be large; an effect the other way counts as inactive or inconclusive. Potency is read from the fitted curve at half-maximal effect.

SMILES | Abeta rescue | Mito fusion act | TDP-43 yeast inh | aSyn yeast inh | ERG Ets-DNA blk | FUS yeast rescue
COc1ccc(OC)c(-c2csc(NC(=O)Cc3ccc(F)cc3)n2)c1 | i | -13% | 14µM* | 5% | 1% | i
O=S(=O)(CCNC1CC1)NC1CCCCC1 | i | x | 0% | -4% | 1% | i
COc1ccc(-n2nc([N+](=O)[O-])c(=NCCc3ccccc3)n2O)cc1 | i | 15% | 13µM* | 8% | 8% | x
CC(=O)Nc1nc(-c2ccc(Cl)cc2)nc(C)c1C(C)=O | i | -8% | 35µM* | 0% | 2% | i
CCc1ccccc1NC(=O)/C(C#N)=C\c1ccc(Sc2ccccc2)o1 | i | 2% | -12% | -3% | x | i
COc1cc(C(=O)Nc2cc(C)c(O)c(-c3nc4cc(Cl)ccc4o3)c2)cc(OC)c1OC | i | x | 5% | -1% | 1% | i
COc1ccc(OCCNc2cc(N3CCOCC3)ccc2[N+](=O)[O-])cc1 | i | -4% | u | 6% | 3% | i
Cc1cc2n(n1)CCC(=O)N2Cc1ccc(C(=O)Nc2ccc(Br)c(C)c2)cc1 | i | x | -5% | x | 6% | i
O=C(NCc1ccccc1F)c1ccc2c(c1)OCCO2 | u | -22% | 14µM* | -26% | 3% | i
CN(C)c1ccc(/C=C2\SC(N3CCCCC3)=NC2=O)cc1 | i | -5% | 22µM* | 0% | -1% | i
COc1cc2nc(N3CCCN(C)CC3)nc(OC3CCN(C)CC3)c2cc1OC | x | x | x | -1% | x | x
Cc1ccc(-c2noc(-c3cccnc3NCc3ccc(Cl)cc3)n2)cc1 | i | x | 4% | x | -2% | i
Fc1ccc([C@@H]2Nc3ccccc3[C@@H]3C=CC[C@@H]32)cc1 | 13µM* | x | 11%[9.22 µM] | x | -4% | i
O=C(c1ccc(S(=O)(=O)Cc2cc(F)ccc2F)c([N+](=O)[O-])c1)N1CCOCC1 | i | x | 20µM* | 7% | x | i
c1ccc(-c2cc3ccccc3[nH]2)cc1 | i | -7% | 11µM* | -16% | u | i
CCCCc1nc2cc(C(=O)N3CCCC(COC)C3)ccc2o1 (configuration not stated) | i | -1% | u | 2% | 2% | x
Cn1nnnc1Sc1ncnc2scc(-c3ccc(F)cc3)c12 | i | 0.79µM* | u | u | 0% | u
COc1ccc(-c2noc(C3CC(=O)N(c4ccc(C)c(F)c4)C3)n2)c(OC)c1 (configuration not stated) | i | x | 13µM* | x | 0% | u
COc1cccc2c1C(=N)c1c(O)c3c(c(O)c1C2=O)CC(O)(C(C)=O)CC3OC1CC(N)C(O)C(C)O1 (configuration not stated) | i | x | -63% | -39% | u | x
COc1ccc(C2Nc3ccccc3C(=O)N2Cc2ccccc2)cc1COc1ccc(NC(C)=O)cc1 (configuration not stated) | x | x | x | x | x | 16µM*
O=C(/C=C/C(Cl)(Cl)Cl)Nc1ccc(Cl)cc1 | i | x | u | -25% | -15% | x
Cc1cc(C)c2c(CC(=O)N(Cc3ccc(Cl)cc3)Cc3ccco3)coc2c1 | i | x | -2% | x | -1% | i
CCOC(=O)c1ccc(NC(=O)CC2C(=O)N(c3ccc(F)cc3)C(=O)N2Cc2ccc3c(c2)OCO3)cc1 (configuration not stated) | i | x | 2% | x | -3% | 40µM*
Cc1noc(C)c1COc1ccccc1C(=O)N1CCN(c2cccc(Cl)c2)CC1 | i | 19% | 25% | 19% | 11% | i
CC(C)c1ccc(Nc2ccc(C(=O)O)cc2[N+](=O)[O-])cc1 | i | u | 11% | 20% | 15% | i

Compound activity from PubChem.
